Measurements: the supplement of paper PMC6555819

Assays:
Test in all cases: PBM binding z-score (relative to random genomic background probes); higher = stronger binding; sequences stand for … in GC…GCGATTGACAGCGTAGAATGAAGG
[1] = test system: FXR:RXRa (NR concentration 270 nM, RXRa partner concentration 90 nM)
Method in brief: (§1)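 Custom Agilent 4×180K protein-binding microarrays carried double-stranded probes, each with a 34-nt variable region. These regions held direct-repeat seeds, single-nucleotide variants, half-site ablations and random human genomic background sequences. Ligand-free nuclear receptor dimers were incubated on the arrays for 1 h, antibodies against each partner (one per run) detected binding, and scanned fluorescence was regression-normalized. Binding z-scores take the random background probes as reference.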

[2] = test system: LXRa:RXRa (NR concentration 270 nM, RXRa partner concentration 90 nM)
Method in brief: as §1

[3] = test system: LXRa homodimer (NR concentration 270 nM)
Method in brief: as §1

[4] = test system: LXRb:RXRa (NR concentration 270 nM, RXRa partner concentration 90 nM)
Method in brief: as §1

[5] = test system: LXRb homodimer (NR concentration 270 nM)
Method in brief: as §1

[6] = test system: PPARa:RXRa (NR concentration 270 nM, RXRa partner concentration 90 nM)
Method in brief: as §1

[7] = test system: PPARg:RXRa (NR concentration 180 nM, RXRa partner concentration 90 nM)
Method in brief: as §1

[8] = test system: PPARg:RXRa 270nM:90nM, anti-RXR (NR concentration 270 nM, RXRa partner concentration 90 nM)
Method in brief: as §1

[9] = test system: PPARg:RXRa 30nM:10nM, anti-RXR (NR concentration 30 nM, RXRa partner concentration 10 nM)
Method in brief: as §1

[10] = test system: PPARg:RXRa 90nM:30nM, anti-RXR (NR concentration 90 nM, RXRa partner concentration 30 nM)
Method in brief: as §1

| Sequence | PBM binding z-score [1] | PBM binding z-score [2] | PBM binding z-score [3] | PBM binding z-score [4] | PBM binding z-score [5] | PBM binding z-score [6] | PBM binding z-score [7] | PBM binding z-score [8] | PBM binding z-score [9] | PBM binding z-score [10] |
| --- | --- | --- | --- | --- | --- | --- | --- | --- | --- | --- |
| TCTATTGGTTGAAGGGCAACCGACGAGTCCGTTT | 0.476 | 0.767 | 0.01 | 0.546 | 0.657 | 1.23 | 0.669 | 2.98 | 3.37 | 3.23 |
| GATACCGGGTCAAGGCCAGAGTACGCGTATTGAT | 4.87 | 2.87 | -0.172 | 2.45 | -1.08 | 5.08 | 5.25 | 4.57 | 1.31 | 3.21 |
| ACTTACGCGTCAACGAGGTTATAGCACGCGTATA | 0.0989 | 0.589 | -0.0981 | 0.964 | 0.0457 | 1.35 | 0.862 | 0.282 | 0.115 | 0.253 |
| GGAACGAGGGCATTCGAGTTGATAACATGGCGAT | 1.09 | 1.76 | -0.0799 | 0.415 | -0.451 | 1.56 | 1.3 | 0.636 | -0.0941 | 0.231 |
| ACATGTAGGTTATCGGGTCATTCAGTTTGCGCAT | 3.45 | 3.33 | 1.98 | 3.33 | 1.7 | 4.49 | 6.1 | 5.23 | 2.59 | 4.9 |
| AGTCAAAGTTAACTAGGTAACGTAAGATTCAGCT | -0.192 | 0.0304 | -0.49 | -0.0459 | -0.318 | 2.16 | 2.33 | 2.5 | 0.593 | 1.89 |
| ATCTGTAGGTAAAGATAGTTCAGTGAATGCAAAT | 0.274 | 4.33 | 0.422 | 0.986 | 0.477 | 0.733 | 0.782 | 0.571 | 0.256 | 0.391 |
| ACTAGCAGGCTAAGGGTCACTCAAGATTAGTCCG | 2.37 | 2.99 | -0.0624 | 2.72 | -0.651 | 4.35 | 6.55 | 6.82 | 6.03 | 7.57 |
| GCTAGCAGGACATTTGGGTCACTCAATGACGGGC | 0.0183 | -0.0744 | -0.248 | -0.0431 | -0.72 | 1.31 | 0.997 | 0.479 | -0.424 | -0.0664 |
| ACTATTAGTTGACTTAGGGCAACCGGTACGACGC | 0.0418 | 0.216 | 0.333 | 0.0684 | 0.939 | 0.187 | 0.638 | 0.108 | 0.302 | 0.142 |
| CCGAGTAGGTTACGGGGCATTCAGGCAACGGTGA | 0.382 | 0.612 | -0.693 | 0.593 | -0.641 | 2.14 | 2.87 | 3.66 | 1.1 | 2.95 |
| CCTACTGGCCCAAGGTCATTGATCAGTCAAAGCA | 2.91 | 3.24 | 2 | 3.52 | 0.491 | 3.62 | 0.964 | 2.19 | 0.438 | 1.29 |
| CCTTACGGGTCACTCCAGGTTATAACATCGGAGT | 4.88 | 7.46 | 2.11 | 5.8 | 0.0817 | 4.74 | 3.9 | 3.91 | 1.29 | 2.8 |
| CAAACTATGTCACAGAGGTCAAAGTCCGTGCGTA | 5.6 | 5.73 | 5.85 | 5.11 | 2.14 | 5.51 | 6.2 | 6.01 | 3.36 | 5.69 |
| GCTTACGGGTCAAATGTTATAGCATGAATAGAAT | 6.7 | 4.31 | 0.0219 | 4.11 | 0.827 | 5.85 | 6.74 | 6.08 | 3.81 | 5.84 |
| CCGACTGGGGCAAAGCTTACCATACTCAGTACGA | -0.466 | -0.638 | -0.547 | -0.287 | -0.784 | 0.592 | 1.53 | 2.52 | 0.444 | 2.26 |
| TAGCCTAGGTCAGCTCGGGCCAGTATACGCTATA | 2.43 | 1.05 | -0.68 | 0.599 | -1.22 | 1.66 | 0.605 | 0.958 | -0.317 | 0.418 |
| CCTCGGAGGACCGAAGGTCAGAGCTGTCCGCTTT | 0.789 | 1.42 | -0.056 | 0.863 | -1.03 | 1.61 | -0.382 | 1.16 | -0.716 | 0.325 |
| TCTCGGAGGACACGAAAGGACAGAGCTCGACATC | 0.793 | 0.0695 | -0.281 | -0.358 | -0.815 | -0.148 | 0.542 | 0.751 | 1.85 | 1.34 |
| GCATATAGATAATACAAGGTGAAAGTCCGATTGT | 0.079 | 0.0374 | 0.245 | 0.117 | -0.118 | 0.578 | 1.21 | 0.513 | 0.278 | 0.522 |
| CTGCCAAGGTGAACAAGGTCGTTGATTACTATTC | 0.873 | 0.86 | -0.343 | 1.15 | -0.569 | 2.25 | 0.839 | 1.1 | -0.107 | 0.638 |
| CATACTAGGTCACCGGAAGGTCAAAGTCCGCATG | 5.94 | 6.26 | 5.63 | 5.54 | 2.08 | 5.71 | 8.32 | 7.18 | 4.5 | 6.47 |
| TCGTGTAGGTTAGTCGGGGCATTCAGCCAACATA | 0.782 | 0.838 | 0.294 | 1.36 | 0.252 | 1.16 | -0.0243 | 1.38 | 2.34 | 1.62 |
| TCTATTAGTTGAAGGGCAAACGACGAGTCCGTTT | 0.768 | 1.24 | 0.6 | 1.3 | 0.637 | 1.43 | 0.285 | 2.43 | 3.63 | 2.94 |
